Bioassay records as filed in PubChem.
Rows were chosen to be rich in hits. Some 1.4% of all compounds tested hit in one or more screens of this group.
AmpC inh no detg – qHTS Inhibitors of AmpC Beta-Lactamase (assay without detergent). AmpC nitrocefin hydrolysis, absorbance 480 nm, 0.0001% Triton. Potency, µM (titrated, usually from 57.1 µM), without a hit: at the highest dose activity change, negative = inhibition, most hits filed as inhibitors. 330,000 compounds, 0.52% hits. AID 485341, 2010;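 also: plate controls were no compound for no effect and no enzyme for full effect; nearly all actives have a fitted effect of over 20% in size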
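AmpC (5.3 nM in the dispensed reagent) in 20 mM phosphate pH 7.0 with 0.01% (detergent screen) or 0.0001% Triton X-100 was preincubated with compounds for 15 min at room temperature. Nitrocefin was then added from an 800 uM solution, and hydrolysis was followed at 480 nm.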
Giardia FBPA inh-1 – qHTS Assay for Inhibitors of Fructose-1,6-bisphosphate Aldolase from Giardia Lamblia. A8B2U2. purified Giardia FBPA. AID 2451, 2010. Potency, µM (titrated, usually from 59.6 µM), inactives show at the top dose activity, negative = inhibition, most hits filed as inhibitors. 290,000 compounds, 0.71% hits; also: nearly all actives have a fitted effect of over 55% in size
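40 nM FBPA preincubated 10 min at RT with compound (up to 57.5 uM final), then substrate plus GAPDH/TPI/NAD/arsenate coupling and diaphorase/resazurin added. Fluorescence read after 20 min at RT, 525/598 nm.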
AmpC inh detg – qHTS Inhibitors of AmpC Beta-Lactamase (assay with detergent); P00811; AmpC hydrolysis of nitrocefin, absorbance 480 nm, 0.01% Triton; Potency, µM (doses to about 114 µM), for the others: top-dose activity change, negative = inhibition, usual class: inhibitors; 370,000 compounds, 0.041% hits; AID 485294, 2010;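 also: 0% = no-compound wells and -100% = no-enzyme wells; nearly all actives have a fitted effect of over 25% in size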
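20 mM phosphate pH 7.0 + 0.01% (detergent screen) or 0.0001% Triton X-100; 5.3 nM AmpC reagent; cpd preinc 15 min RT; nitrocefin (800 uM stock) to start; A480 q20 s × 4 min; Activity was normalised to no-enzyme and no-compound control wells.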
TbPYK inhibitor – qHTS of Trypanosoma Brucei Inhibitors; pyruvate kinase (Trypanosoma brucei), Q57TT1; TbPYK enzyme, Kinase-Glo Plus ATP luminescence, 45 min; Potency, µM (highest dose often 76.8 µM), for the others: top-dose activity, negative = inhibition, most hits filed as inhibitors; 410,000 compounds, 0.12% hits; also: nearly all actives have a fitted effect of over 50% in size
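Glycolytic pyruvate kinase of T. brucei was incubated with substrate, test compound and 130 uM ADP for 45 minutes at room temperature. Luminescent Kinase-Glo Plus signal was measured after 10 minutes.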
LmPK inhibitor – qHTS Assay for Inhibitors of Leishmania Mexicana Pyruvate Kinase (LmPK) | Potency, µM (top dose mostly 57.5 µM), for the others: top-dose activity change, negative = inhibition, hits mostly inhibitors | AID 1721, 2009 | purified LmPK, Kinase-Glo ATP luminescence, 1 h | 290,000 compounds, 0.37% hits
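qHTS format; LmPK 0.1 nM; substrates PEP 0.5 mM and ADP 0.1 mM. One-hour room-temperature incubation, then coupled luciferase luminescence; 0.5 nM enzyme wells mark activation.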
RE007 growth inh – qHTS Assay for Inhibitors of the HIV-1 protein Vpr; S. pombe RE007 Vpr strain, BacTiter-Glo ATP luminescence, 24 h; Potency, µM (titrated, usually from 92.2 µM), inactives show at the highest dose activity change, negative = less growth, usual class: inhibitors; 360,000 compounds, 0.21% hits; active = well fitted falling curve with a large enough effect; inconclusive = small, poorly fitted or top-dose-only effect; inactive = no such curve, though single readings can be large or run the other way; also: nearly all actives have a fitted effect of over 50% in size
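Fission yeast RE007 carrying one integrated HIV-1 vpr copy, seeded at OD 0.01 in PMG+AL medium with 23 nL pinned compound. Grown 24 h at 30 degrees; viability read by BacTiter-Glo luminescence after 5 min.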
Giardia growth – qHTS Assay for Inhibitors of Fructose-1,6-bisphosphate Aldolase from Giardia Lamblia: Giardia lamblia growth inhibition; shares compounds with Giardia FBPA inh-1; Giardia lamblia trophozoite growth inhibition; Potency, µM (doses to about 57.5 µM), without a hit: top-dose activity change, negative = inhibition, actives largely listed as inhibitors; 1,500 compounds, 5% hits; AID 2785, 2010;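 also: trophozoites exposed to compound for 48 h at 37 °C; nearly all actives have a fitted effect of over 70% in size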
Mammalian tox – qHTS Assay for Inhibitors of Fructose-1,6-bisphosphate Aldolase from Giardia Lamblia: Mammalian cellular toxicity | Potency, µM (top dose mostly 57.5 µM), for inactives: at the top dose viability change, negative = toxicity, hits mostly inhibitors | 1,500 compounds, 4% hits | AID 2786, 2010 | mammalian cell viability counter-screen, qHTS | shares compounds with Giardia FBPA inh-1;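 also: Chinese hamster ovary cells used as mammalian cytotoxicity surrogate; viability measured as cellular ATP by luminescence; compound exposure lasted 48 h before reading; nearly all actives have a fitted effect of over 60% in size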
Giardia FBPA inh-2 – qHTS Assay for Inhibitors of Fructose-1,6-bisphosphate Aldolase from Giardia Lamblia: Primary screen confirmation | shares compounds with Giardia FBPA inh-1 | purified Giardia aldolase enzyme activity, qHTS | Potency, µM (highest dose often 57.5 µM), for inactives: top-dose activity change, negative = inhibition, actives largely listed as inhibitors | 1,500 compounds, 5% hits; also: nearly all actives have a fitted effect of over 45% in size
Rabbit FBPA inh – qHTS Assay for Inhibitors of Fructose-1,6-bisphosphate Aldolase from Giardia Lamblia: Rabbit FBPA Selectivity | shares compounds with Giardia FBPA inh-1 | Potency, µM (doses to about 57.5 µM), for the others: top-dose activity, negative = inhibition, usual class: inhibitors | 1,500 compounds, 4% hits | Rabbit muscle FBPA enzyme inhibition, selectivity counter-screen; also: nearly all actives have a fitted effect of over 60% in size
Target sequence (P00883 whole entry, looked up): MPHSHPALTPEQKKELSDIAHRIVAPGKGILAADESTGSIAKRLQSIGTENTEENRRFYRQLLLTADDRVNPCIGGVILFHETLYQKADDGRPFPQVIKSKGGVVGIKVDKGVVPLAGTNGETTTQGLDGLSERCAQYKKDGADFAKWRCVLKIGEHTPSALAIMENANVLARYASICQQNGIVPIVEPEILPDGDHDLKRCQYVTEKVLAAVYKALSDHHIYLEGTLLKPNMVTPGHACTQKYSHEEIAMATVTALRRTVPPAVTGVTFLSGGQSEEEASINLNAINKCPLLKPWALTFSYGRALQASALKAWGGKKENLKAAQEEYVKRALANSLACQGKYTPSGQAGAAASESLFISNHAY
GAPDH coupling – qHTS Assay for Inhibitors of Fructose-1,6-bisphosphate Aldolase from Giardia Lamblia: Coupling assay counterscreen confirmation. GAPDH coupling enzyme counterscreen, biochemical, qHTS. Potency, µM (top dose mostly 57.5 µM), without a hit: at the top dose activity change, negative = inhibition, usual class: inhibitors. 1,500 compounds, 6% hits. shares compounds with Giardia FBPA inh-1; also: nearly all actives have a fitted effect of over 55% in size
Active calls of the source: *; ? = inconclusive; . = not tested or not shown; [ ] = remark or other dose. Unless noted, calls follow the shape of the dose curve; as a rule, active = well fitted curve in the direction sought with a large enough effect; inconclusive = small, poorly fitted or top-dose-only effect, or another doubt; inactive = no such curve, though single readings can be large; an effect the other way counts as inactive or inconclusive. Unless noted, % is scaled to controls: 0 for no effect and ±100 for the full control effect; potency is read from the fitted curve at half-maximal effect.

SMILES	AmpC inh no detg	Giardia FBPA inh-1	AmpC inh detg	TbPYK inhibitor	LmPK inhibitor	RE007 growth inh	Giardia growth	Mammalian tox	Giardia FBPA inh-2	Rabbit FBPA inh	GAPDH coupling
Cc1snnc1C(=O)NC(=S)Nc1ccccc1	-17%	13µM*	-4%	-4%	2%	-12%	26%	10%	4%	16%	2%
CCCN(CCC)CCCNC(=O)c1sc2nc3n(c(=O)c2c1C)CCC3	.	.	6%	3%	.	.	.	.	.	.	.
Cn1c(=O)c2c(nc(SCC(=O)Nc3ccccc3F)n2Cc2ccccc2F)n(C)c1=O	.	.	0%	-4%	.	.	.	.	.	.	.
Cc1nccn1CC1CCc2c(c3ccccc3n2C)C1=O (stereo not drawn)	-20%	20µM*	-7%	-10%	-14%	17%[18.4 µM]	11%[10.4 µM]	-1%	5%	4%	16%
CC(Oc1ccccc1)C(=O)Nc1ccccc1C(=O)OCc1cc(=O)n2nc(C(C)C)sc2n1 (stereo not drawn)	.	.	0%	-6%	.	.	.	.	.	.	.
C=CCn1c(SCC(=O)c2ccc(O)c(O)c2)nnc1-c1ccccc1OC	-56%	3.2µM*	-18%	2%	4%	-9%	?	?	-19%	-18%	8%
CN(C1=C(NC(=O)c2ccccc2)C(=O)c2ccccc2C1=O)C1CCS(=O)(=O)C1 (stereo not drawn)	-40%	0.63µM*	-12%	-28%	-8%	-18%	25µM*	40µM*	?	?	6.3µM*
CC(=O)c1ccc(N2C(=O)N(Cc3cccc(C(F)(F)F)c3)c3ccccc3S2(=O)=O)cc1	.	.	7%	-2%	.	.	.	.	.	.	.
CCNC(=S)NS(=O)(=O)c1ccc(F)cc1	-2%	?	-2%	0%	0%	?	4%[38.3 µM]	3%	4%	-1%	2%
COc1cccc(C(=O)N2CCN(Cc3ccccn3)CC2)c1	-1%	25µM*	?	-4%	-2%	-3%	66%	11%	3%	-3%	-26%
Cc1cccc(CCNC(=O)c2sc3nc4n(c(=O)c3c2C)CCCC4)c1	.	.	9%	-6%	.	.	.	.	.	.	.
O=C(CNC(=O)c1cccnc1)N=Nc1c(O)[nH]c2c(Br)cc(Br)cc12	-35%	28µM*	-6%	-6%	1%	2%	-1%[10.4 µM]	-6%	7%	17%	12%
O=C(CCCN1C(=O)/C(=C/c2ccco2)SC1=S)Nc1cccc(C(=O)O)c1	-24%	16µM*	3%	-14%	6%	2%	9%[10.4 µM]	20%	-7%	-2%	9%
